The record followed here is PubChem BioAssay.

Structures are written as SMILES.

The target in this assay is Carbonic anhydrase 2 (Homo sapiens) (UniProt P00918). Briefly: compounds binding carbonic anhydrase 2 – biochemical, small-molecule microarray, Alexa647-labelled CAII, profiling panel (AID 1122). The following applies: CAII-A647 binding fluorescence, higher = more signal.
For the compound `O=C1NC(=O)C2C1C=CC(C(O)C1CCCCC1)N2Nc1ccccn1` (stereo unspecified), the composite z-score is 0.827.
Regarding `COC(=O)C1(CC(C)C)C=C2C(=C(C)C(=O)C2C)CN1` (stereo unspecified), the composite z-score was found to be 0.754.
As to `Cc1ccc(N2C(=O)c3ccccc3[C@@H](C(=O)NCCN3CCOCC3)[C@@H]2c2ccc(CO)cc2)nc1`, the composite z-score was -0.234.
In the case of `COCCOC(=O)N1C(=O)[C@@]2(c3cc(C#CCNC(N)=O)ccc31)[C@H](c1ccc(O)cc1)N1[C@H](c3ccccc3)[C@H](c3ccccc3)OC(=O)[C@H]1[C@@H]2C(=O)N1CCc2cc(OC)c(OC)cc2C1`, the composite z-score amounted to 0.414.
For `O=C(NC1CC1)[C@@H]1c2ccccc2C(=O)N(C2CCCCC2)[C@H]1c1ccc(CO)cc1`, the composite z-score came out at 0.554.
In turn, `COc1ccc([Si](C)(C)[C@@H]2[C@@H](CC(=O)N(CCO)Cc3ccccc3)O[C@]3(C(=O)N(Cc4cccc(I)c4)c4ccccc43)[C@H]2C)cc1` showed a composite z-score of 0.364.
